Measurements published in PubChem BioAssay (EPA / NIEHS).
Active and inactive are the calls of the source. Rule for the calls, unless noted: active = hit-call score of the fitted dose curve at least 0.9, where 1 is the maximum; inactive = score below 0.9.

Legend:
[1] = read-out: Protein phosphatase 2A (PPP2R4), PTPA (gene 5524); experiment: LTEA_HepaRG_PPP2R4: Life Technologies and Expression Analysis (LTEA) Assay for Protein phosphatase 2A (PPP2R4) using HepaRG (AID 2283522); conditions: mRNA level, 48 h; actives raise or lower the signal
Method in brief: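 Expression was quantified by Fluidigm qRT-PCR normalised to three housekeeping genes after 48 h treatment. Human HepaRG cells received an 8-point series from 100 µM downward by half-logs, in duplicate with 0.5% DMSO vehicle and 1 mM phenobarbital as induction control.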

[2] = read-out: Phosphatase and tensin (PTEN), PTEN (gene 5728); experiment: LTEA_HepaRG_PTEN: Life Technologies and Expression Analysis (LTEA) Assay for Phosphatase and tensin (PTEN) using HepaRG (AID 2283523); conditions: mRNA level, 48 h; actives raise or lower the signal
Method in brief: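 HepaRG, 48 h exposure, 8-pt half-log series from 100 uM top, 0.5% DMSO vehicle, duplicates. Readout: Fluidigm qRT-PCR of PTEN transcript; housekeeping normalization (ACTB, GAPDH, POLR2A). Gain or loss fitted relative to DMSO baseline.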

[3] = read-out: solute carrier (SLC22A1), SLC22A1 (gene 6580); experiment: LTEA_HepaRG_SLC22A1: Life Technologies and Expression Analysis (LTEA) Assay for solute carrier (SLC22A1) using HepaRG (AID 2283524); conditions: mRNA level, 48 h; actives raise or lower the signal;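 for AC50: differentiated human HepaRG liver cells in serum-free induction medium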
Method in brief: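 qRT-PCR readout (TaqMan, Fluidigm arrays) of SLC22A1 transcript, normalized to three housekeeping genes; bidirectional curve fit relative to 0.5% DMSO vehicle. Differentiated human HepaRG cells, 48 h chemical exposure, top concentration 100 uM, half-log steps, eight points.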

[4] = read-out: Pyruvate Dehydrogenase Kinase 4 (PDK4), PDK4 (gene 5166); experiment: LTEA_HepaRG_PDK4: Life Technologies and Expression Analysis (LTEA) Assay for Pyruvate Dehydrogenase Kinase 4 (PDK4) using HepaRG (AID 2283525); conditions: mRNA level, 48 h; actives raise or lower the signal
Method in brief: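 HepaRG (human liver line), 48 h chemical exposure, 8-pt half-log CRC top 100 uM, 0.5% DMSO vehicle, duplicates. Readout: TaqMan qRT-PCR of PDK4 mRNA, housekeeping-normalized; gain/loss fit relative to DMSO baseline.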

[5] = read-out: NAD(P)H dehydrogenase [quinone] 1 (NQO1), NQO1 (gene 1728); experiment: LTEA_HepaRG_NQO1: Life Technologies and Expression Analysis (LTEA) Assay for NAD(P)H dehydrogenase [quinone] 1 (NQO1) using HepaRG (AID 2283526); conditions: mRNA level, 48 h; actives raise or lower the signal
Method in brief: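 NQO1 transcript induction or loss measured by TaqMan qRT-PCR, referenced to three housekeeping genes and fitted bidirectionally against 0.5% DMSO. HepaRG cultures exposed 48 h, duplicate, eight-point half-log series, top 100 uM.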

[6] = read-out: Nuclear factor erythroid 2-related factor 2 (Homo sapiens) (UniProt Q16236); experiment: LTEA_HepaRG_NFE2L2: Life Technologies and Expression Analysis (LTEA) Assay for Nuclear factor erythroid 2-related factor 2 (NFE2L2) Transcription Factor using HepaRG (AID 2283527); conditions: mRNA level, 48 h; actives raise or lower the signal
Method in brief: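 HepaRG, 48 h dosing, 8-pt half-log series from 100 uM in 0.5% DMSO, duplicates. Read-out: NFE2L2 mRNA by qRT-PCR (ACTB/GAPDH/POLR2A normalization). Bidirectional curve fit vs DMSO baseline.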

[7] = read-out: succinate dehydrogenase complex iron sulfur subunit B (SDHB), SDHB (gene 6390); experiment: LTEA_HepaRG_SDHB: Life Technologies and Expression Analysis (LTEA) Assay for succinate dehydrogenase complex iron sulfur subunit B (SDHB) using HepaRG (AID 2283528); conditions: mRNA level, 48 h; actives raise or lower the signal
Method in brief: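 SDHB transcript level read by TaqMan qRT-PCR, housekeeping-normalised (ACTB, GAPDH, POLR2A), after 48 h chemical treatment of plated HepaRG cells; eight concentrations top 100 uM, half-log steps, 0.5% DMSO, duplicates; fitted both directions against DMSO.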

[8] = read-out: Signal transducer and activator of transcription 3 (Homo sapiens) (UniProt P40763); experiment: LTEA_HepaRG_STAT3: Life Technologies and Expression Analysis (LTEA) Assay for Signal transducer and activator of transcription (STAT3) using HepaRG (AID 2283529); conditions: mRNA level, 48 h; actives raise or lower the signal
Method in brief: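 HepaRG, 48 h exposure, 8-pt half-log series (top 100 uM), 0.5% DMSO vehicle, duplicates. Readout: STAT3 transcript by Fluidigm qRT-PCR, housekeeping-normalized; bidirectional fit vs DMSO baseline.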

[9] = read-out: solute carrier (SLCO1B1), SLCO1B1 (gene 10599); experiment: LTEA_HepaRG_SLCO1B1: Life Technologies and Expression Analysis (LTEA) Assay for solute carrier (SLCO1B1) using HepaRG (AID 2283530); conditions: mRNA level, 48 h; actives raise or lower the signal
Method in brief: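 SLCO1B1 transcript levels were quantified by TaqMan qRT-PCR using three housekeeping genes for normalization. This followed 48 h chemical exposure (100 uM top, half-log, 8 points, 0.5% DMSO) of HepaRG liver cells, with gain or loss fitted relative to DMSO.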

[10] = read-out: sulfotransferase 2A1 (SULT2A1), SULT2A1 (gene 6822); experiment: LTEA_HepaRG_SULT2A1: Life Technologies and Expression Analysis (LTEA) Assay for sulfotransferase 2A1 (SULT2A1) using HepaRG (AID 2283531); conditions: mRNA level, 48 h; actives raise or lower the signal
Method in brief: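 Expression change of SULT2A1, by qRT-PCR with three housekeeping-gene normalization, was scored bidirectionally versus DMSO. Cells: differentiated HepaRG, dosed in duplicate for 48 h across 8 points, highest 100 µM, half-log dilution, 0.5% DMSO.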

[11] = read-out: Transforming Growth Factor (TGFA), TGFA (gene 7039); experiment: LTEA_HepaRG_TGFA: Life Technologies and Expression Analysis (LTEA) Assay for Transforming Growth Factor (TGFA) using HepaRG (AID 2283532); conditions: mRNA level, 48 h; actives raise or lower the signal
Method in brief: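 qRT-PCR read-out of TGFA transcript, normalized to three housekeeping genes, fitted bidirectionally against 0.5% DMSO baseline. Human HepaRG cultures received chemicals for 48 h at eight half-log concentrations, top 100 uM.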

[12] = read-out: Transforming Growth Factor (TGFB1), TGFB1 (gene 7040); experiment: LTEA_HepaRG_TGFB1: Life Technologies and Expression Analysis (LTEA) Assay for Transforming Growth Factor (TGFB1) Transporter using HepaRG (AID 2283533); conditions: mRNA level, 48 h; actives raise or lower the signal
Method in brief: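 TGFB1 transcript measured by qRT-PCR with normalisation to three housekeeping genes (ACTB, GAPDH, POLR2A); human HepaRG line treated in duplicate for 48 hr with an 8-point series topping at 100 uM, 0.5% DMSO vehicle, bidirectionally fitted.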

TIMP1, TIMP1 (gene 7076) = experiment: LTEA_HepaRG_TIMP1: Life Technologies and Expression Analysis (LTEA) Assay for TIMP1 using HepaRG (AID 2283534); conditions: mRNA level, 48 h; actives raise or lower the signal
Method in brief: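 Bidirectional change in TIMP1 transcript versus 0.5% DMSO, measured by TaqMan qRT-PCR with three housekeeping genes for normalization. HepaRG human liver cells dosed 48 h in duplicate, top concentration 100 uM with half-log dilutions.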

[13] = read-out: Tumor necrosis factor receptor 1 (TNFRSF1A), TNFRSF1A (gene 7132); experiment: LTEA_HepaRG_TNFRSF1A: Life Technologies and Expression Analysis (LTEA) Assay for Tumor necrosis factor receptor 1 (TNFRSF1A) using HepaRG (AID 2283535); conditions: mRNA level, 48 h; actives raise or lower the signal
Method in brief: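 mRNA measured by qRT-PCR (TaqMan, Fluidigm arrays) against ACTB/GAPDH/POLR2A housekeepers after 48 h chemical exposure of HepaRG cells. Top concentration 100 uM, half-log 8-point series, duplicates; vehicle 0.5% DMSO, both fit directions.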

[14] = read-out: Thyroid Hormone Responsive (THRSP), THRSP (gene 7069); experiment: LTEA_HepaRG_THRSP: Life Technologies and Expression Analysis (LTEA) Assay for Thyroid Hormone Responsive (THRSP) using HepaRG (AID 2283536); conditions: mRNA level, 48 h; actives raise or lower the signal
Method in brief: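 qRT-PCR read-out (Fluidigm TaqMan), housekeeping-normalized (ACTB/GAPDH/POLR2A). HepaRG, 48 h chemical exposure, 8-pt half-log series from 100 uM in 0.5% DMSO, duplicates. Bidirectional curve fit vs 0.5% DMSO baseline.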

[15] = read-out: Cellular tumor antigen p53 (Homo sapiens) (UniProt P04637); experiment: LTEA_HepaRG_TP53: Life Technologies and Expression Analysis (LTEA) Assay for Tumor Protein P53 (TP53) using HepaRG (AID 2283537); conditions: mRNA level, 48 h; actives raise or lower the signal
Method in brief: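 TP53 transcript measured by qRT-PCR, normalized to three housekeeping genes, after 48 h treatment of human HepaRG cultures with chemicals from 100 uM downward in half-log steps (0.5% DMSO vehicle, serum-free induction medium). Up- or down-regulation fitted against DMSO.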

[16] = read-out: UDP glucuronosyltransferase (UGT1A1), UGT1A1 (gene 54658); experiment: LTEA_HepaRG_UGT1A1: Life Technologies and Expression Analysis (LTEA) Assay for UDP glucuronosyltransferase (UGT1A1) using HepaRG (AID 2283538); conditions: mRNA level, 48 h; actives raise or lower the signal
Method in brief: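 UGT1A1 transcript level, measured by qRT-PCR with three housekeeping genes for normalization, after 48 h treatment of human HepaRG cells (0.5% DMSO, duplicates, up to 100 uM, half-log steps, 8 points). Curves fit both directions against DMSO baseline.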

[17] = read-out: UDP glucuronosyltransferase (UGT1A6), UGT1A6 (gene 54578); experiment: LTEA_HepaRG_UGT1A6: Life Technologies and Expression Analysis (LTEA) Assay for UDP glucuronosyltransferase (UGT1A6) using HepaRG (AID 2283539); conditions: mRNA level, 48 h; actives raise or lower the signal
Method in brief: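 Expression was quantified by TaqMan qRT-PCR on Fluidigm arrays with ACTB/GAPDH/POLR2A normalization and bidirectional fitting against 0.5% DMSO. HepaRG cells (~100,000/well) were treated in duplicate for 48 h at eight half-log concentrations up to 100 uM in serum-free induction medium.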

[18] = read-out: X-box binding protein 1 (XBP1), XBP1 (gene 7494); experiment: LTEA_HepaRG_XBP1: Life Technologies and Expression Analysis (LTEA) Assay for X-box binding protein 1 (XBP1) using HepaRG (AID 2283540); conditions: mRNA level, 48 h; actives raise or lower the signal
Method in brief: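 XBP1 transcript by qRT-PCR (housekeeping-normalized: ACTB, GAPDH, POLR2A) after 48 h chemical treatment of HepaRG cells, 8-point half-log series topping at 100 uM, vehicle 0.5% DMSO. Gain and loss of signal fitted relative to DMSO.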

[19] = LTEA_HepaRG_LDH_cytotoxicity: Cytotoxicity Assessment in the Life Technologies and Expression Analysis (LTEA) Assay (AID 2283563; active = hit-call score of the fitted dose curve at least 0.9, where 1 is the maximum;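 for AC50: LDH activity released into spent culture medium as a marker of cell death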)
Method in brief: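 LDH release into culture medium read after 48 h chemical treatment of HepaRG cells. Duplicate wells, eight-point half-log series topping at 100 uM, 0.5% DMSO vehicle and baseline.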

Measured: AC50

Signal transducer and activator of transcription 3 (Homo sapiens), sequence (P40763 whole entry, looked up): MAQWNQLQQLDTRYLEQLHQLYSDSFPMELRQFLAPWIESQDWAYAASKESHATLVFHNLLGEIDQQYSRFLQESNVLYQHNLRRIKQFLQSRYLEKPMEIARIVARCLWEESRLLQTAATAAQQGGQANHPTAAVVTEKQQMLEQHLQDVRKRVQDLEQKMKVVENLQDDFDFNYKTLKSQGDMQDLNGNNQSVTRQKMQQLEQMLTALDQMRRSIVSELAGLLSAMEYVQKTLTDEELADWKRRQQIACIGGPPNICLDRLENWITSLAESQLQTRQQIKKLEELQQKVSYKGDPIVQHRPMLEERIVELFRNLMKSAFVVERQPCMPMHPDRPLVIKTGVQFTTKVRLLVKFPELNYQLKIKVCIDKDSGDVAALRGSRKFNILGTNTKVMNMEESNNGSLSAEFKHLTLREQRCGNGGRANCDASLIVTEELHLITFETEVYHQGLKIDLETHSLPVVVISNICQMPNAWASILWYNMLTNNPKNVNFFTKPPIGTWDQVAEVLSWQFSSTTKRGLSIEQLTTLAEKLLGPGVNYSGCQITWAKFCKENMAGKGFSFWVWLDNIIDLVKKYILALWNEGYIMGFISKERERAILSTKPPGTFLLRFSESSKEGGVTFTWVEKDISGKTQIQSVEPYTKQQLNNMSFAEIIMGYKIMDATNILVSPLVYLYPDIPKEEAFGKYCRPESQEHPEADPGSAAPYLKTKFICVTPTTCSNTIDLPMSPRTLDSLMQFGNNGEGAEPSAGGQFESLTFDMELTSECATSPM
Cellular tumor antigen p53 (Homo sapiens), sequence (P04637 whole entry, looked up): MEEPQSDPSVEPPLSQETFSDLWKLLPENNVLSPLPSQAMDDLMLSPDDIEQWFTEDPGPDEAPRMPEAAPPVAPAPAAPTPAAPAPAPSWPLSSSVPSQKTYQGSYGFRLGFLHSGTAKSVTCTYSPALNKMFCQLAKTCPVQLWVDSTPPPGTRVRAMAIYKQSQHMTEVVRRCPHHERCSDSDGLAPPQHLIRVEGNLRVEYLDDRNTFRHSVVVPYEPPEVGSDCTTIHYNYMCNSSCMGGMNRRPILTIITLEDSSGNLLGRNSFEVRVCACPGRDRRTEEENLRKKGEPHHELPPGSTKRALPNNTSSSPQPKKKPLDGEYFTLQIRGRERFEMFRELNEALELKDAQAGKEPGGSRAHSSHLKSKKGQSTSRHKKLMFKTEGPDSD
Nuclear factor erythroid 2-related factor 2 (Homo sapiens), sequence (Q16236 whole entry, looked up): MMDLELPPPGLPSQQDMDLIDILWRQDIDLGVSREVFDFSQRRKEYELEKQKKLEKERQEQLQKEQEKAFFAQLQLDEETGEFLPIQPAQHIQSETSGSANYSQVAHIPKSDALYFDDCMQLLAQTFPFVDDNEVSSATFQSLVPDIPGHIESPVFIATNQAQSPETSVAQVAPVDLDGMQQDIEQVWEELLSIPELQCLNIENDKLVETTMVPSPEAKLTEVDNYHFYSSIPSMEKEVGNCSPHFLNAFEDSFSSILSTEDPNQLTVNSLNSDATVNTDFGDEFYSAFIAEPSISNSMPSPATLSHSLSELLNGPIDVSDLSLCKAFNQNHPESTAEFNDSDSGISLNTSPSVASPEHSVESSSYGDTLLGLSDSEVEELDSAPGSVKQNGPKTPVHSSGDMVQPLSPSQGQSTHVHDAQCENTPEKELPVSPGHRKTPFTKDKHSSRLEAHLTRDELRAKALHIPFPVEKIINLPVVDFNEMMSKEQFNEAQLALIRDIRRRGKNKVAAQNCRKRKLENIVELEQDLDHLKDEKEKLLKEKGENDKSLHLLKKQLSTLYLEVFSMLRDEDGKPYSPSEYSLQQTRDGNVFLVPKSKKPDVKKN

CCCSC(=O)N(CCC)CCC
inactive: [1] | [2] | [3] | [4] | [5] | [6] | [7] | [8] | [9] | [10] | [11] | [12] | TIMP1, TIMP1 (gene 7076) | [13] | [14] | [15] | [16] | [17] | [18] | [19]

O=C1CCCO1
inactive: [1] | [3] | [4] | [6] | [7] | [8] | [9] | [10] | [11] | [12] | TIMP1, TIMP1 (gene 7076) | [14] | [16] | [18] | [19]
active: [2] 82.9 µM | [5] 50 µM | [13] 77 µM | [15] 50 µM | [17] 50 µM

Clc1ccc(C(c2ccc(Cl)cc2)C(Cl)(Cl)Cl)cc1
active: [7] 17 µM | [14] 68.1 µM | [16] 2.03 µM | [19] 72.3 µM
inactive: [1] | [2] | [3] | [4] | [5] | [6] | [8] | [9] | [10] | [11] | [12] | TIMP1, TIMP1 (gene 7076) | [13] | [15] | [17] | [18]

COc1cc(C=O)cc2c1[C@H](COC(N)=O)[C@]1(OC(C)=O)ON2C[C@H]2[C@@H]1N2C(C)=O
active: [2] 29.9 µM | [3] 0.58 µM | [4] 95.3 µM | [6] 93.1 µM | [7] 93.4 µM | [9] 733 nM | [11] 1.46 µM | [12] 3.38 µM | TIMP1, TIMP1 (gene 7076) 2.63 µM | [16] 24.6 µM | [19] 1.54 µM
inactive: [1] | [5] | [8] | [10] | [13] | [14] | [15] | [17] | [18]

COC(=O)c1ccccc1N
inactive: [1] | [2] | [3] | [4] | [5] | [6] | [7] | [8] | [9] | [10] | [11] | [12] | TIMP1, TIMP1 (gene 7076) | [13] | [14] | [15] | [16] | [17] | [18] | [19]

CN(C)c1ccc(C(=O)c2ccc(N(C)C)cc2)cc1
inactive: [1] | [2] | [5] | [6] | [7] | [8] | [9] | [10] | [11] | [12] | TIMP1, TIMP1 (gene 7076) | [13] | [14] | [15] | [17] | [18] | [19]
active: [3] 50 µM | [4] 25.8 µM | [16] 13.2 µM
